This note sets out measurements from PubChem BioAssay (NCI).

Common to all, as to test: NCI-60 one-dose screen, 48 h (100 = growth as untreated, 0 = no growth, -100 = all killed)
Holding throughout (details): 10 µM unless noted

Experiment [1] relates to HCT-15 colon.
Experiment [2] deals with HT29 colon.
Experiment [3] concerns SNB-75 CNS.
In experiment [4] the test system is SNB-19 CNS.
For experiment [5], the system named is U251 CNS.
The test system of experiment [6] is PC-3 prostate.
The test system of experiment [7] is SK-MEL-5 melanoma.
For experiment [8], the system named is UACC-62 melanoma.
Experiment [9] relates to LOX IMVI melanoma.
The test system of experiment [10] is SK-MEL-28 melanoma.
Experiment [11] relates to EKVX NSCLC.
The test system of experiment [12] is SN12C renal.
Experiment [13] deals with UO-31 renal.
Experiment [14] relates to TK-10 renal.
For experiment [15], the system named is ACHN renal.
Experiment [16] has as its system CAKI-1 renal.
The test system of experiment [17] is A498 renal.
Experiment [18] has as its system CCRF-CEM leukemia.
The subject of experiment [19] is MOLT-4 leukemia.

Molecules are shown by their SMILES. The panel holds about 83,000 compounds, 20% with a hit somewhere; the sample as a whole holds those more often.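 Cells were grown in 96-well plates and exposed to the test compound at a single concentration for 48 hours; results are reported as percent growth, with values below 10 considered active.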 A number with no mark means an inactive call. The source made the active and inactive calls.

With `Cc1[nH]c(/C=C2\C(=O)Nc3ccc(F)cc32)c(C)c1C(=O)NC[C@H](O)CN1CCOCC1`, the growth in [1] is 19.1%; in [2], 9.81% (active); in experiment [3] it was 35.2%; in [4], 96.7%; in experiment [5], 60.5%; in experiment [6] it was 36.2%. The growth in experiment [7] was 21.4%; in experiment [8] it was 29.9%; in experiment [9], 9.27% (active); in experiment [10] it was 17.7%; in experiment [11], 44.9%; in experiment [12] it was 27.6%. Also, the growth in [13] is -1.44% (active); in [14], 50.1%; in experiment [15] it was 23.8%; in experiment [16] it was 4.97% (active); in [17], 30.5%; in [18], 33%. For the same molecule, the growth in experiment [19] is 15.7%.
For the molecule `Nc1nc(Nc2ccccc2)c(C=Nc2ccccc2)c(=O)[nH]1`, the growth in experiment [1] is 96.9%; in [2] it was 101%; in [3], 80.3%; in experiment [4], 89.1%; in experiment [5], 89.1%; in experiment [6] it was 87.5%. In addition, the growth in [7] is 98.4%; in experiment [8], 84.3%; in experiment [9] it was 87.1%; in experiment [10], 109%; in [11], 89.1%; in [12] it was 91%. The growth is 61% in experiment [13]; 116% in experiment [14]; 83.4% in [15]; 68% in experiment [16]; 86.3% in [17]; 92.1% in [18]. In addition, in experiment [19], the growth was 81.2%.
On to `CCCCn1c(C)nc2cc(Nc3nc(N4CCCCC4)nc4nc[nH]c34)ccc21`, for which the growth was 52.9% in [1]; 59.8% in experiment [2]; 11.4% in experiment [3]; 73.3% in experiment [4]; 58.5% in [5]; 25.7% in experiment [6]. Besides, the growth in [7] was -31.7% (active); in experiment [8], 45.4%; in experiment [9], 33.7%; in experiment [10], 76%; in experiment [11], 52.5%; in [12], 49.6%. For the same molecule, the growth in experiment [13] is 28.1%; in [14] it was 57.2%; in [15] it was 36.8%; in experiment [16], 31.1%; in experiment [17], 34.3%; in [18], 46.6%. Further, the growth in experiment [19] is 9.09% (active).
For `COc1cc2nc(Nc3cccc(Cl)c3)nc(N)c2cc1OC`, the growth in experiment [1] is 6.41% (active); in [2] it was 6.72% (active); in [3] it was 94.5%; in experiment [4], 106%; in experiment [5], 66.4%; in experiment [6], 53.9%. The growth in experiment [7] is 64.5%; in experiment [8], 96.3%; in [9], 59.8%; in experiment [10], 83.8%; in experiment [11] it was 111%; in experiment [12], 79.3%. For the same molecule, the growth in experiment [13] is 75.3%; in [14], 91.9%; in experiment [15] it was 95.8%; in experiment [16] it was 146%; in [17] it was 63.5%; in experiment [18] it was -81.3% (active). In experiment [19], the growth was 53.7%.
As to `O=C(Cc1ccc(-c2ccc(OCCN3CCOCC3)cc2)cn1)NCc1ccccc1`, the growth is 7.16% (active) in experiment [1]; 4.32% (active) in experiment [2]; 15.3% in experiment [3]; 14.1% in [4]; 3.6% (active) in [5]; 15.2% in [6]. In addition, the growth was -39.8% (active) in [7]; 29% in experiment [8]; 17.5% in experiment [9]; 36.1% in experiment [10]; 26.1% in experiment [11]; 20.3% in [12]. For the same molecule, the growth in experiment [13] was 35.8%; in experiment [14], 40.3%; in experiment [15], 22.1%; in [16], 19%; in [17], 1.26% (active); in experiment [18] it was 9.96% (active). For the same molecule, in experiment [19], the growth is 18.1%.
`Cc1nc(-c2cn3c(n2)-c2ccc(-c4cnn(C(C)(C)C(N)=O)c4)cc2OCC3)n(C(C)C)n1`: the growth in experiment [1] is 30.8%; in experiment [2], 10.5%; in [3], -5.53% (active); in experiment [4], 30.8%; in [5] it was 23.5%; in [6], 23.5%. The growth in [7] is 8.62% (active); in experiment [8] it was -22.6% (active); in experiment [9], 11.6%; in [10], 9.16% (active); in experiment [11], 36.1%; in [12], 25.7%. Also, the growth in experiment [13] was 5.32% (active); in [14], 8.61% (active); in experiment [15] it was 15.9%; in experiment [16] it was 21.1%; in [17] it was -31.3% (active); in experiment [18] it was 26.4%. In experiment [19], the growth was 15.2%.
With `C=CC(=O)N1CCC[C@@H](n2nc(-c3ccc(Oc4ccccc4)cc3)c3c(N)ncnc32)C1`, the growth in experiment [1] was 72.6%; in experiment [2], 30.1%; in experiment [3], 19.6%; in experiment [4], 49.8%; in [5], 48.1%; in [6] it was 57.2%. Also, the growth in experiment [7] was 56.1%; in [8] it was 20.6%; in [9] it was 24.3%; in experiment [10], 79.2%; in [11], 52.8%; in [12], 27.2%. Further, the growth in [13] is 6.16% (active); in [14] it was -8.56% (active); in [15], 23.5%; in [16], 32.9%; in experiment [17], -17.1% (active); in experiment [18], 54.8%. In addition, the growth in [19] is 25.3%.
For the molecule `COc1ccc(Cl)c(Nc2nc3ccccc3nc2NS(=O)(=O)c2cccc(NC(=O)C(C)(C)N)c2)c1`, the growth in experiment [1] was 44.9%; in experiment [2], 27.7%; in experiment [3], -20.2% (active); in [4], 63.9%; in [5] it was 35%; in experiment [6], 22.3%. Moreover, the growth in experiment [7] is 57.1%; in [8] it was 36.5%; in [9] it was 25.8%; in experiment [10] it was 53.1%; in [11] it was 48.5%; in experiment [12] it was 51.2%. Moreover, the growth is 8.83% (active) in experiment [13]; 29.8% in [14]; 40.3% in [15]; 29% in [16]; -33.2% (active) in experiment [17]; 46.9% in [18]. The growth in experiment [19] is 13.4%.
